About 79,000 compounds went through this panel and 15% of them were active in at least one assay; those are over-represented in the sample as a whole. A number with no mark means an inactive call. The source made the active and inactive calls. Rule as the data show it: active = growth inhibition above about 70%; inactive = the rest.

In PubChem BioAssay (NCI) one finds growth inhibition data, which are given here for 20 molecules.

Test [1] is described as follows: NCI Yeast Anticancer Drug Screen. Data for the rad50 strain (AID 155).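 Also: 0% = growth of vehicle-only cultures of the same strain.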 The settings on record: S. cerevisiae rad50 strain growth inhibition; at 50.0 µM; stronger effect = higher value. The gist of the method:
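Growth of the mutant yeast was measured after compound exposure and referenced to vehicle-treated cultures.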

Test [2] can be described thus: NCI Yeast Anticancer Drug Screen. Data for the mec2-1 strain (AID 157). The settings on record: S. cerevisiae mec2-1 strain, at 50.0 µM, stronger effect = higher value. The method, boiled down:
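Using mec2-1 yeast: add compound, measure growth, express inhibition versus vehicle-treated cultures.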

Test [3] can be described thus: NCI Yeast Anticancer Drug Screen. Data for the sgs1 mgt1 strain (AID 161).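 Also: 0% = growth of cultures given vehicle only.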 The settings on record: S. cerevisiae sgs1 mgt1 strain, at 50.0 µM, stronger effect = higher value. The method, boiled down:
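Percent growth inhibition was derived by comparing compound-exposed mutant yeast with vehicle-exposed cultures. The strain carries alterations in DNA damage repair.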

The nature of test [4]: NCI Yeast Anticancer Drug Screen. Data for the cln2 rad14 strain (AID 165).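 Also: 0% = growth equal to vehicle treated cultures.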 As to conditions: S. cerevisiae cln2 rad14 strain, at 50.0 µM, stronger effect = higher value. The method, boiled down: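 Yeast strain cln2 rad14, bearing defects in cell cycle control and DNA repair, serves as the test system; values reflect growth inhibition compared with vehicle.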
A short description of test [5]: NCI Yeast Anticancer Drug Screen. Data for the bub3 strain (AID 167). As to conditions: S. cerevisiae bub3 mutant strain, at 50.0 µM, stronger effect = higher value. The method, boiled down: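 Whole-cell yeast assay. The mutant strain was incubated with compounds, and growth inhibition was determined by comparison with vehicle-treated cells.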
Test [6] is described as follows: NCI Yeast Anticancer Drug Screen. Data for the mlh1 rad18 strain (AID 175). As to conditions: S. cerevisiae mlh1 rad18 strain growth inhibition; at 50.0 µM; stronger effect = higher value. The method, boiled down:
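Steps: expose repair-defective yeast to compound; measure growth; express inhibition against vehicle-treated controls.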

Turning to `CCCCCCCN1C(=O)C(O)(c2ccc(C3(O)C(=O)N(CCCCCCC)c4ccccc43)s2)c2ccccc21` (stereo not given), the growth inhibition in test [1] is 9.35%; in test [2], 10.9%; in test [3], 4.9%; in test [4] it was 10.2%; in test [5], 9.7%; in test [6] it was 14.6%.
`COCC(=O)Oc1ccc[nH]c1=O`: the growth inhibition was 1.55% in test [1]; 2.6% in test [2]; 7.85% in test [3]; -17.1% in test [4]; -7.25% in test [5]; 22.2% in test [6].
For `CCCCCCCCCOc1ccc2ccccc2c1`, the growth inhibition in test [1] is -16.9%; in test [2] it was 16.1%; in test [3] it was 22.4%; in test [4] it was -17.9%; in test [5], -15.2%; in test [6] it was -4.5%.
`O=C(c1ccccc1)C1N=NN(Cc2ccccc2[N+](=O)[O-])C1C(=O)c1ccccc1` (stereo not given): the growth inhibition in test [1] was -6.75%; in test [2], -30.9%; in test [3], -25.1%; in test [4], -57.5%; in test [5] it was -1.45%; in test [6], -0.65%.
For the molecule `c1ccc(-c2cc3nncc(-c4ccccc4)n3n2)cc1`, the growth inhibition in test [1] is -14.9%; in test [2], -9.95%; in test [3], -7.65%; in test [4], 13.9%; in test [5], 13.3%; in test [6], 3.55%.
`Cc1c(Br)c(C)[n+]([O-])n1O`: the growth inhibition in test [1] was 4%; in test [2] it was 8.75%; in test [3] it was 5.05%; in test [4], -17%; in test [5], 26.4%; in test [6], 0.2%.
For `CCCOC(=O)CCBr`, the growth inhibition in test [1] was -2.55%; in test [2], 10.1%; in test [3] it was -13.9%; in test [4] it was -57%; in test [5], -22.9%; in test [6], -8.1%.
With `CN1CCC(c2ccccc2)(c2ccccc2)C(O)C1` (stereo not given), the growth inhibition was 1.15% in test [1]; -0.45% in test [2]; 13.7% in test [3]; 4.35% in test [4]; 3.3% in test [5]; 4.7% in test [6].
Regarding `FC(F)(F)c1nc(Cl)c2cn[nH]c2n1`, the growth inhibition is -8.7% in test [1]; 39.6% in test [2]; -1.15% in test [3]; -16.9% in test [4]; 25.9% in test [5]; -24.4% in test [6].
Turning to `CCCCC1c2c([nH]c3ccccc23)C2C(=O)N(c3ccc(OC)cc3)C(=O)C2C1CCC` (stereo not given), the growth inhibition in test [1] was 9.75%; in test [2], -19.5%; in test [3], -14.6%; in test [4], -27.5%; in test [5], 1.6%; in test [6], -5.6%.
Regarding `N#CCCN(CCC#N)c1ccc(C(=O)NN)cc1`, the growth inhibition in test [1] is -18.1%; in test [2] it was -15.9%; in test [3], -3.2%; in test [4], 25.2%; in test [5], -8.8%; in test [6] it was -5.3%.
As to `Cc1nc(-c2nc(C(=O)NCCC[S+](C)C)cs2)cs1`, the growth inhibition was -11.5% in test [1]; -7.85% in test [2]; -5.4% in test [3]; 3.4% in test [4]; -2.35% in test [5]; -0.2% in test [6].
Regarding `C[n+]1ccccc1/C=C/C=C/c1ccccc1`, the growth inhibition in test [1] is 0.45%; in test [2], -13.1%; in test [3] it was 1.4%; in test [4], -17.3%; in test [5], -6.1%; in test [6] it was 1.9%.
Consider `COC1/C=C\OC2(C)Oc3c(C)c(O)c4c(c3C2=O)C(=O)C(Br)=C(NC(=O)/C(C)=C\C=C/C(C)C(O)C(C)C(O)C(C)C(OC(C)=O)C1C)C4=O` (stereo not given), for which the growth inhibition was 16.1% in test [1]; 13.8% in test [2]; 22.4% in test [3]; 22.2% in test [4]; 14.8% in test [5]; 20.5% in test [6].
Turning to `COC1OC(C(C)Br)C2OC(C)(C)OC12` (stereo not given), the growth inhibition was 7.1% in test [1]; 21.4% in test [2]; 3.5% in test [3]; -6.2% in test [4]; 9.85% in test [5]; 27.4% in test [6].
In the case of `COC(=O)CNC(=O)C1CSC(C)(C)N1` (stereo not given), the growth inhibition was -5.9% in test [1]; -6.65% in test [2]; -15.7% in test [3]; -12.2% in test [4]; -1.05% in test [5]; -9.15% in test [6].
Turning to `CCN(CC)CC(=O)N1CCc2c([nH]c3ccccc23)C1c1cccnc1` (stereo not given), the growth inhibition is -40.1% in test [1]; -21.4% in test [2]; -11.6% in test [3]; -5.95% in test [4]; -35.5% in test [5]; -34.5% in test [6].
As for `CCOC(=O)NC(C)(C)CC(C)(C)C`, the growth inhibition in test [1] is -0.6%; in test [2], -17.6%; in test [3], -4.7%; in test [4], 11.9%; in test [5], -18.6%; in test [6] it was 17.4%.
For the molecule `O=C(Nc1cc(Cl)c(Oc2ccc(Cl)cc2)cc1S(=O)(=O)O)Nc1cccc(Cl)c1Cl`, the growth inhibition was 99% (active) in test [1]; 99.5% (active) in test [2]; 99.6% (active) in test [3]; 98.2% (active) in test [4]; 98.7% (active) in test [5]; 99.4% (active) in test [6].
For the molecule `NC(=O)c1csc(C2O[C@@H](COP(=O)(O)OP(=O)(O)OC[C@H]3OC(n4cnc5c(N)ncnc54)[C@H](O)[C@@H]3O)[C@H](O)[C@@H]2O)n1` (stereo not given in full), the growth inhibition in test [1] was 28.8%; in test [2], -0.75%; in test [3], -0.55%; in test [4] it was -37.5%; in test [5], 2.75%; in test [6], 10.9%.
